# Data published in PubChem BioAssay (NCI).
# Where “and” joins values, the source holds several entries; their conditions need not be identical. Equal values may be shown once. About 83,000 compounds went through this panel and 20% of them were active in at least one assay; those are over-represented in the sample as a whole.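 96-well plates, one dose, 48 hours. Percent growth reported; active if below 10.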 Calls of active or inactive are those of the source.
# Tested on: MDA-MB-468 breast
# Assay: NCI-60 one-dose screen, 48 h (100 = growth as untreated, 0 = no growth, -100 = all killed)
# Settings: 10 µM unless noted
row,SMILES,growth
1,Cc1cc(Nc2nc(SCc3ccc(C(=O)Nc4ccc(F)cc4N)cc3)nn3cccc23)n[nH]1,47.7% (inactive)
2,COc1ccc2c(c1OC)C(=O)O[C@H]2[C@H]1c2c(cc3c(c2OC)OCO3)CCN1C,90.3% (inactive)
3,CCCCCN(CCCCC)CC(O)c1cc2c(c3ccccc13)CCCC2 (stereo not drawn),72.1% (inactive) and 81.2% (inactive)
4,COc1ccc(C(=O)CC(c2ccccc2)C(C#N)c2ccccc2)cc1 (stereo not drawn),69.8% (inactive)
5,COc1cccc2c1C=CC1(O2)Oc2cccc(OC)c2C=C1C (stereo not drawn),39.5% (inactive)
6,COc1ccc(NC(=O)c2ccc(/C=C/C(=O)c3ncc[nH]3)cc2)cc1,44.3% (inactive)
7,Cc1nc2cc(Nc3nc(Nc4ccc(F)cc4)nc(N4CCN(C)CC4)n3)ccc2n1Cc1ccccc1,-32.7% (active)
8,COc1cccc(NC(=O)c2sc3nc4c(cc3c2N)CN(Cc2ccccc2)CC4)c1,64.4% (inactive)
9,Cc1c(Cl)cccc1C(=O)Nc1nc2c(s1)CN(C(=O)Nc1cccc(C(F)(F)F)c1)CC2,16.7% (inactive)
10,COc1cc(C2CC(c3ccccc3)=NN2C=O)ccc1Oc1nc2c(c(=O)n(C)c(=O)n2C)n1C (stereo not drawn),63.9% (inactive)
11,CC1=C[C@H]2c3c(c(O)c(O)c4oc5ccccc5c(=O)c34)[C@H](c3cc(O)c(O)c4oc5ccccc5c(=O)c34)[C@H]2C(C)(C)C1,25.2% (inactive)
12,O=C1c2c(c3c4ccc(Br)cc4oc3c3[nH]c4ccccc4c23)C(=O)N1CCO,46.5% (inactive)
13,CC(=O)/C(Cc1ccccc1)=N/O,99.1% (inactive)
